Values joined by “and” are separate entries in the source; they are usually repeats but may differ in a detail not shown here. Equal values may be shown once. The whole screen tested about 16,000 compounds, of which about 2,600 (16%) were called active. Not shown: some 20% with an inconclusive outcome. Calls come from the whole dose curve; as a rule, active = well fitted curve in the direction sought with a large enough effect; inconclusive = small, poorly fitted or top-dose-only effect, or effect the other way; inactive = no such curve, though single readings can be large or run the other way. These entries were drawn from the full list. A structure can be active in one record and inactive in another.
Molecular target: Cytochrome P450 2D6 (Homo sapiens) (UniProt P10635)
Assay: Cytochrome panel assay with activity outcomes
Conditions: recombinant CYP, pro-luciferin dealkylation, luminescence, p450-cyp2d6; series mostly up to 57.1 µM; activity, negative = inhibition: at the top concentration
% is set by controls: 0 for no effect and ±100 for the full control effect.

Sequence of Cytochrome P450 2D6 (Homo sapiens) (P10635 whole entry, looked up): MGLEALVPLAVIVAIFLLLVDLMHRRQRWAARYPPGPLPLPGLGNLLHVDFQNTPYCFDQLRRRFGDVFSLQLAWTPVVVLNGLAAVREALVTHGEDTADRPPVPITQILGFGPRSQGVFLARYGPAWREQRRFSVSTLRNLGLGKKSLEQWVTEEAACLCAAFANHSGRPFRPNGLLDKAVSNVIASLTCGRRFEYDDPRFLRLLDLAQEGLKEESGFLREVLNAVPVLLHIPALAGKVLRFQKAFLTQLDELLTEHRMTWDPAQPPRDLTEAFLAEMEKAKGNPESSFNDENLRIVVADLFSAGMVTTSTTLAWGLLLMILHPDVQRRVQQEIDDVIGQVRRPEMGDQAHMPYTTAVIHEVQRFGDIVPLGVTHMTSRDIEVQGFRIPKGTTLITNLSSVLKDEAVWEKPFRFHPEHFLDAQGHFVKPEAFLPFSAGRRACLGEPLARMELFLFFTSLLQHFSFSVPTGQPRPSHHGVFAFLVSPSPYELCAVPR

activity, negative = inhibition, inactive:
Cn1cc(-c2nc3cnc(N4CCNCC4)nc3n(C3CC3)c2=O)c2ccccc21 -14.8%
CC(=O)Nc1sc2c(c1C(N)=O)CCCC2 -10.9%
Cc1cccc(Nc2ccncc2S(=O)(=O)NC(=O)NC(C)C)c1 6.82% [at 25.6 µM]
COc1ccc(Cl)cc1C(=O)Nn1cnc2ccccc2c1=O -16.6%
Cc1ccc2cc(C)c3nnc(SCC(=O)NCc4ccco4)n3c2c1 -6.47%
O=C(O)/C(=C\c1ccccc1)Cc1ccccc1 -3.61% [at 11.4 µM]
CSc1ccc(CNc2ccccc2)cc1 -14.2%
O=C(SCc1cccc2ccccc12)c1ccc(Cl)cc1 -11.2% [at 11.4 µM]
COc1ccc2c(c1)-c1ccccc1S(=O)(=O)N2C(C)=O 9.83%
O=C(O)c1cscc1Cc1cccs1 14.2% [at 11.4 µM]
CN(C)C(=O)c1ccc(-c2cncnc2Nc2ccccc2)cc1 -2.66%
COc1cc(C2C(C(=O)OCCC#N)=C(C)NC3=C2S(=O)(=O)c2ccccc23)cc(OC)c1OC (centres undefined) -6.84%
O=C(NCc1n[nH]c(=S)n1-c1cccc(Cl)c1)c1ccc(S(=O)(=O)N2CCCC2)cc1 4.31%
C=C(CC1([C@@H](NP(=O)(c2ccccc2)c2ccccc2)[C@H]2C[C@@H]2CCCC)CC1)c1ccccc1 -8.16%
O=C(NNC(=S)NC(=O)c1cccnc1)c1ccccc1 -3.01%
CCCS(=O)(=O)N1CCCC(C(=O)NCCCOC(C)C)C1 (centres undefined) 32.2%
CCCc1nnc(NC(=O)CN2C(=O)C3C4C=CC(C4)C3C2=O)s1 (centres undefined) 13.7%
C[C@@H](C(=O)Nc1ccc2ccccc2c1)[C@@H]1C[C@@]1(C)[C@@H](NC(=O)Oc1ccc(F)cc1)c1ccccc1 3.54%
COc1ccc(N=C2S/C(=C\c3ccc(C)s3)C(=O)N2CC(C)C)cc1 1.59%
O=C1CCc2cc(OCCCCc3nnnn3C3CCCCC3)ccc2N1 4.92%
Cc1cc2cccc(C)c2nc1SCC(=O)N(C)c1nc(-c2ccccc2)cs1 -0.855%
COc1ccc(-c2ccc(/C=C3\C(=O)N(c4ccccc4)N=C3c3ccccc3)o2)c([N+](=O)[O-])c1 -5.74%
C/C(CCN1CCc2nc(-c3ccccc3)c(-c3ccccc3)cc2C1)=N\OC[C@@H](O)COCc1ccco1 7.77% [at 11.4 µM]
CCNC(=O)c1ccc(-n2nc(C)cc2-c2ccccc2)cc1 6.71%
N#CCCn1c(=O)c(CCc2ccccc2)nc2cnc(Oc3cccc(Cl)c3)nc21 1.73%
COc1ccc(NC(=O)c2ccc(C(=O)c3cc(OC)ccc3OC)cc2)cc1 -5.54%
COc1ccc(OC)c(CNC(=O)CCNC(=O)Cn2ccc3ccccc3c2=O)c1 1.01%
CCOC(=O)C1CCN(C(=O)c2ccccc2NC(C)=O)CC1 -0.841%
Cc1ccc(C(C)C)n1C(=O)OC(C)(C)C 0.591% [at 11.4 µM]
O=C(Nc1ccccc1)N1CCC2(CC1)CCN(C(=O)c1csnn1)CC2 -11.4%
O=C1CC(c2ccc3c(c2)OCO3)CN1 (centres undefined) -9.95%
C[C@H]1COC(=O)[C@H]2CCCN2C(=O)[C@@H](C)COC(=O)[C@H](Cc2ccccc2)NC1=O 2.57% [at 11.4 µM]
COCCNC(=O)C1CCN(S(=O)(=O)N2CCC3(CC2)OCCO3)CC1 24.2%
O=[N+]([O-])c1ccc(N2CCCCC2)c(Cl)c1N1CCCCC1 -2.02%
NS(=O)(=O)c1ccc(CNC(=O)/C=C/c2c(Cl)cccc2Cl)cc1 -21.5%
COc1ccccc1CCn1c(=O)c(-c2ccc(Cl)cc2)nc2cncnc21 -8.73%
CCC(C)NS(=O)(=O)c1ccc(NC(=O)CCC2CCCCC2)cc1 (centres undefined) -5.09%
Cn1c(=O)n(C)c2cc(/C=N/n3cnnc3)ccc21 21.8%
O=c1cnc2cnc(Nc3ccccc3)nc2n1CCc1ccccc1 -1.38%
COc1ccc(Oc2ncc3nc(-c4ccc(F)cc4)c(=O)n(Cc4cccs4)c3n2)cc1 -1.7%
N#Cc1c(NC(=O)CCC(=O)O)ccc2ccccc12 7.11% [at 11.4 µM]
COc1c(NC(C)=O)c2ccccc2c2ccccc12 -0.0075% [at 11.4 µM]
CC(C)(C)c1ccc(NS(=O)(=O)c2ccc(N)cc2)cc1 18.9% [at 11.4 µM]
Cc1cc(C)cc(C(=N)c2ccccc2Cc2cccc3ccccc23)c1 5.99% [at 11.4 µM]
N#Cc1cccc(-c2cncnc2NCc2cccnc2)c1 -9.2%
CC(C)(C)CC(=O)NC(=S)N1CCCCCC1 6.83%
CCc1ccc(-c2cc(C(=O)NCc3ccco3)c3ccccc3n2)s1 -21.5%
CC1=C(C(=O)OCc2ccccc2)C(c2ccc(Cl)cc2)NC(=O)N1CCCCCC(=O)O (centres undefined) -13.2%
C=CCNC(=S)N/N=C/c1ccc(OCc2ccccc2)cc1 -3.46%
C/C(=C/C(=O)NCc1ccccc1)C(=O)O -22.1%
CCOC(=O)C1=C(CSc2nc3ccccc3s2)NC(=O)NC1c1cc(C)ccc1C (centres undefined) -7.88%
COc1ccc(N2CCN(C(=S)Nc3cc(C)ccc3C)CC2)cc1 -18.8%
Cn1c(=O)c2c(nc(NCCNc3nc4c(c(=O)n(C)c(=O)n4C)n3C)n2C)n(C)c1=O 14.2% [at 11.4 µM]
N[C@H](Cn1ccc(=O)n(Cc2ccccc2C(=O)O)c1=O)C(=O)O 1.32%
Cn1cccc1C(=O)N1CCC2(CCN(Cc3nccs3)CC2)CC1 -10%
Cc1cc2nnc(SCCCCN3C(=O)c4ccccc4C3=O)n2c2ccccc12 -11.6%
CC(C)OCCCn1c(=S)[nH]c2ncccc2c1=O -7.67%
CC(=O)OC[C@@H]1O[C@H](CCO/N=C(\C)CCN2CCc3nc(-c4ccccc4)c(-c4ccccc4)cc3C2)C=C[C@@H]1OC(C)=O -10.6% [at 11.4 µM]
N=C(N)CCNC(=O)[C@@H]1CCC(N)=N1 2.49% [at 11.4 µM]
COc1ccc(C(=O)N2CCC3(CCCN(C(=O)Nc4cccc(C#N)c4)C3)CC2)cc1 -5.65%
CO[C@H]1COC(=O)C/C=C\[C@@H](C)[C@H](OC)COC(=O)[C@H]2CCCN2C(=O)C/C=C\[C@@H]1C 18.5% [at 11.4 µM]
Cc1ccc(S(=O)(=O)/C(C#N)=C/c2c(N3CC(C)OC(C)C3)nc3ccccn3c2=O)cc1 (centres undefined) -20%
Cc1cc2nc(C)n(CCCN)c2cc1C -23.3%
Nc1nc(SCc2ccccc2)c2ncn(Cc3ccccc3)c2n1 9.39% [at 11.4 µM]
N#Cc1ccc(CN2CCCC3(CCN(C(=O)c4ccncc4)CC3)C2)cc1 7.01%
CCOc1ccc(-c2cc(CCCC(=O)Nc3cc(OC)ccc3OC)no2)cc1 -13.6%
COc1ccc(CNC(=O)CN(CC2CCCO2)C(=O)CNS(=O)(=O)c2ccccc2)cc1 (centres undefined) -2.1%
O=C(CSc1nnc(CNc2ccccc2)o1)N1CCCc2ccccc21 -17.2%
COC(=O)CN(c1ccc(OC)cc1)S(=O)(=O)c1c(C)noc1C -8.3%
Cn1c(-c2ccc(CN3CCCCC3)o2)nc2ccccc21 -28.7%
COc1ccc(C(=O)NC(=S)NC(C)C)cc1Br -8.27%
CCCCCOC(=O)CSc1nnc(-c2ccccc2)c(=O)[nH]1 16.4%
O=[N+]([O-])c1ccc(/C=N/N/C(=N/c2ccccn2)c2ccccn2)cc1 -12.1%
CC(C)Nc1cc(C(F)(F)F)nc(-c2ccccn2)n1 14.4%
Cc1ccc(CS(=O)(=O)CCC(=O)NCc2ccccn2)cc1 2.91%
COc1ccc(-n2c(=O)c(-c3ccc(F)cc3)nc3cnc(OC)nc32)cc1 2.35%
CC(=O)c1c(C)[nH]c(C(=O)COc2ccc(C#N)cc2)c1C -9.11%
CCOC(=O)c1ccc(N2C(=O)CC(Nc3ccc(CCO)cc3)C2=O)cc1 (centres undefined) -5.73%
Cc1cccc(NC(=O)Cn2cccc2)c1 -5.49%

AC50, active:
COc1ccccc1CNc1ncncc1-c1ccoc1 20 µM
O=C(Nc1ccc(S(=O)(=O)N2CCOCC2)cc1)c1ccc(CN2CCc3ccccc3C2)cc1 0.178 µM
c1ccc(-n2cnc3cc(NCc4cccs4)ccc32)cc1 1.12 µM
CC(C)CCNC1=NCCCCC1 12.6 µM
CCCCCOC(=O)c1c(N)n(CCOC)c2nc3ccccc3nc12 25.1 µM
CCn1c(SCC(=O)c2ccccc2)nnc1-c1cccs1 14.1 µM
CCc1cc(Cl)c(OC)c(C(=O)NC[C@@H]2CCCN2CC)c1O 0.0501 µM
O=C(CCN1C(=O)c2cccc3cccc(c23)C1=O)N1CCN(Cc2ccc3c(c2)OCO3)CC1 14.1 µM
CCOC(=O)CCN1C(=O)[C@H]2[C@H]3[C@H](O)[C@H](O)C/C(=N/O[C@@H]4O[C@@H](COC(C)=O)[C@@H](OC(C)=O)[C@@H](OC(C)=O)[C@H]4OC(C)=O)[C@H]3CC[C@@H]2C1=O 3.16 µM
O=C(N/N=C/C1C(c2ccccc2)C1(Cl)Cl)c1cccc(Br)c1 (centres undefined) 7.08 µM
O=C(c1cc(C(F)(F)F)cc(C(F)(F)F)c1)N1CCC[C@@]2(CCN(Cc3ccncc3)C2)C1 5.01 µM
C#CCN(C)CCCOc1ccc(Cl)cc1Cl 2 µM and 398 nM
Cc1ccc(-n2c(O)cnc2Nc2nc(C)cc(C)n2)cc1 12.6 µM
COc1ccc(C(=O)Nc2ccc(Cl)cn2)cc1Cl 3.55 µM
c1coc(CN2CCN(C(c3cccs3)c3nnnn3C3CCCC3)CC2)c1 (centres undefined) 1.26 µM
C1CCC(C(C[C@@H]2CCCCN2)C2CCCCC2)CC1 0.501 µM
Fc1ccc(-c2cnc(-c3cccs3)o2)cc1 28.2 µM

AC50, inactive:
CCOC(=O)c1c(C)oc2c1c(C=NC1CCS(=O)(=O)C1)c(O)c1ccccc12 (centres undefined)
COc1ccccc1-c1nnc(SCc2nc3ccccc3s2)n1C

AC50, inactive and 15.8 nM (active):
CC(C)COC[C@H](CN(Cc1ccccc1)c1ccccc1)N1CCCC1

From PubChem BioAssay AID1851 (National Center for Advancing Translational Sciences (NCATS), 2009)
